Our source for the Potency and outcome values is PubChem BioAssay (Tox21).

Inconclusive results are not listed. Activity calls are given as the source filed them. Unless noted, the call rests on the fitted dose curve; in most records, active means well fitted curve in the direction sought with a large enough effect in the repeat runs; inconclusive means weak or mixed curves; inactive means no such curve, though single readings can be large; an effect the other way counts as inactive or inconclusive.

Experiment [1] concerns the target Estrogen receptor (Homo sapiens) (UniProt P03372). In words: qHTS assay to identify small molecule antagonists of the estrogen receptor alpha (ER-alpha) signaling pathway (AID 743069; active means well fitted curve in the direction sought with a large enough effect in the signal ratio in the repeat runs, not every such curve was filed as active; the % refers to the signal ratio). Summed up:
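Antagonist mode: compounds in DMSO were co-added with 17beta-estradiol to ER-alpha-bla HEK293 cells (2% charcoal-stripped serum) and left 18 h at 37C. Reporter inhibition was measured as FRET fluorescence after 2 h LiveBLAzer substrate at room temperature.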
(In qHTS, concentration-response curves come from the screen itself.)

Experiment [2] is described as follows: qHTS assay to identify small molecule antagonists of the estrogen receptor alpha (ER-alpha) signaling pathway - cell viability counter screen (AID 743074; calls by dose curve;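 further: HEK293 cells carrying ER-alpha-UAS-bla reporter stimulated with 17beta-estradiol; nearly all actives have a fitted effect of over 45% in size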).
For experiment [3], the target named is Estrogen receptor (Homo sapiens) (UniProt P03372). The experiment is described as follows: qHTS assay to identify small molecule agonists of the estrogen receptor alpha (ER-alpha) signaling pathway (AID 743075; calls by dose curve;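 further: HEK293 GripTite cells with ER-alpha and UAS-driven beta-lactamase reporter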; further: potency means the concentration at half of the fitted maximal effect).
Chain of Estrogen receptor (Homo sapiens) (P03372 whole entry, looked up): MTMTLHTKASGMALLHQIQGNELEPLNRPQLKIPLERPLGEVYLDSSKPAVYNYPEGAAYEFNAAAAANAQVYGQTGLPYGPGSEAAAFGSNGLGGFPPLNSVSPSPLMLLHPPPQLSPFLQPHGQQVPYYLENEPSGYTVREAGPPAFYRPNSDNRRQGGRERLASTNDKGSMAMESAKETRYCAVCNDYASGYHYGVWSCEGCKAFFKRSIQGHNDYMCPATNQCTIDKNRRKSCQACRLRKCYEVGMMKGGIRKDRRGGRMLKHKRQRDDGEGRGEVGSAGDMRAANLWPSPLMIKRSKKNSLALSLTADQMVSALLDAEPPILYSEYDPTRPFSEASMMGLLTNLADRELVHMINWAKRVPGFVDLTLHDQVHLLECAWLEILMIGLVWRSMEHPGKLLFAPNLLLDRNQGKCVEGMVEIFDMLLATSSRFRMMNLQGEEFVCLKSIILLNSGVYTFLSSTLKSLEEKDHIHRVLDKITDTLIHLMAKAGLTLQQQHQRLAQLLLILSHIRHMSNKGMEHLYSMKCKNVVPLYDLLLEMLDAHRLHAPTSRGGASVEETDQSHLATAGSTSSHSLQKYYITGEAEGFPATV
Experiment [4] shares this target. In words: qHTS assay to identify small molecule agonists of the estrogen receptor alpha (ER-alpha) signaling pathway using the BG1 cell line (AID 743079). Further: nearly all actives have a fitted effect of over 20% in size. Further: potency means the concentration at half of the fitted maximal effect.
Experiment [5] can be described thus: qHTS assay to identify small molecule antagonists of the estrogen receptor alpha (ER-alpha) signaling pathway using the BG1 cell line (AID 743080; calls by dose curve;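 further: BG1 cells stimulated with 17beta-estradiol alongside compound; series mostly up to about 70 µM; nearly all actives have a fitted effect of over 25% in size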). Summed up: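 After 5 days in phenol-red-free 10% charcoal-stripped FBS medium, BG1-Luc-4E2 cells were seeded, left 24 h at 37 C, co-treated with compounds and 17beta-estradiol for 21.5 h, then assayed for viability and luciferase.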

A short description of experiment [6]: qHTS assay to identify small molecule antagonists of the estrogen receptor alpha (ER-alpha) signaling pathway using the BG1 cell line - cell viability counter screen (AID 743081).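 Further: compound given together with 17beta-estradiol as the ER stimulus; series mostly up to about 70 µM; nearly all actives have a fitted effect of over 45% in size.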
Another experiment has as its target Aromatase (Homo sapiens) (UniProt P11511). In words: qHTS assay to identify aromatase inhibitors (AID 743083). Further: series mostly up to about 70 µM; nearly all actives have a fitted effect of over 55% in size.
A short description of experiment [7]: qHTS assay to identify small molecule antagonists of the thyroid receptor (TR) signaling pathway (AID 743065). Further: nearly all actives have a fitted effect of over 55% in size. Further: potency means the concentration at half of the fitted maximal effect. The essentials: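 Antagonism measured as loss of luciferase signal in GH3 cells stably carrying a TRE-luciferase reporter, co-treated with compound and T3 (1 nM final) for 23.5 h at 37 C. Viability was read in the same well by CellTiter-Fluor.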
Experiment [8] deals with thyroid hormone receptor (rat, GH3 cells). The experiment is described as follows: qHTS assay to identify small molecule agonists of the thyroid receptor (TR) signaling pathway (AID 743066; calls by dose curve).

Chain of Aromatase (Homo sapiens) (P11511 whole entry, looked up): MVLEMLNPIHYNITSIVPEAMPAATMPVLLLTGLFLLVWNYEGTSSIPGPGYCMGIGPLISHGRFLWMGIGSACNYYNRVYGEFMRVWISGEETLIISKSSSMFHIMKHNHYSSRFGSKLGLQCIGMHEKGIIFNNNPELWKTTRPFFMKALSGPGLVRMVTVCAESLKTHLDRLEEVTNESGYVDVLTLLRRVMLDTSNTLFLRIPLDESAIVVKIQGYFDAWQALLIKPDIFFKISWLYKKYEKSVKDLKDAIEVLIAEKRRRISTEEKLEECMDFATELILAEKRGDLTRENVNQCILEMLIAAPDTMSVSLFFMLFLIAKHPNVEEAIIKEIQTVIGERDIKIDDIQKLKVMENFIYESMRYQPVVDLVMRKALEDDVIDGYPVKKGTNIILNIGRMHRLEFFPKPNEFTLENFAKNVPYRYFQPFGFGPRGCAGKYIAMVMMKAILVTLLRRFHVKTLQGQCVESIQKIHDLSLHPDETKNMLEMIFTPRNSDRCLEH

Regarding `CC(COc1ccccc1)NN` (configuration not stated), the Potency entry in [1], in [2], in experiment [3], in experiment [4] and in experiment [5] was “inactive” in each case. Also, the molecule was classed as inactive (in experiment [6]; with Aromatase (Homo sapiens)).

As for `COc1ccccc1OCC1CNC(=O)O1` (configuration not stated), the Potency entry in experiment [7] and in [2] was “inactive” in each case. Further, the molecule was called inactive (in experiment [8]; in experiment [6]; with Aromatase (Homo sapiens)).

As for `C=CN1CCCCCC1=O`, the Potency result in experiment [2] was “inactive”. Also, the result in experiment [6] was inactive.

For the molecule `Nc1ccn([C@@H]2O[C@H](CO)[C@@H](O)[C@@H]2O)c(=O)n1`, the result (in experiment [8]; in [6]; with Aromatase (Homo sapiens)) was inactive. Besides, the Potency result in [2], in experiment [3] and in experiment [5] was “inactive” throughout. Besides, in experiment [4], the Potency was 24.3 µM (active).

Turning to `CCOC(=O)CCC(=O)OCC`, the result (in [8]; in experiment [6]; with Aromatase (Homo sapiens)) was inactive. Moreover, the Potency result in experiment [1], in experiment [2], in experiment [3], in experiment [4] and in experiment [5] was “inactive” each time.

With `CC[C@H]1OC(=O)[C@H](C)[C@@H](O[C@H]2C[C@@](C)(OC)[C@@H](O)[C@H](C)O2)[C@H](C)[C@@H](O[C@@H]2O[C@H](C)C[C@H](N(C)C)[C@H]2O)[C@](C)(OC)C[C@@H](C)C(=O)[C@H](C)[C@@H](O)[C@]1(C)O`, the outcome (in [8]; with Aromatase (Homo sapiens)) was inactive. For the same molecule, the Potency result in experiment [2], in experiment [3], in experiment [4] and in experiment [5] was “inactive” in each case.

As to `N[C@H](C(=O)O)[C@@H](O)c1ccc(O)c(O)c1`, the outcome (in experiment [8]; in [6]; with Aromatase (Homo sapiens)) was inactive. Moreover, the Potency entry in experiment [1], in [2], in experiment [3], in [4] and in experiment [5] was “inactive” each time.

As to `COc1cccc(OC)c1C(=O)N[C@@H]1C(=O)N2[C@@H]1SC(C)(C)[C@@H]2C(=O)O`, in [2], the Potency result is “inactive”. Further, the outcome (in [6]; with Aromatase (Homo sapiens)) was inactive.

On to `CC1=NS(=O)(=O)c2cc(Cl)ccc2N1`, for which the Potency entry in [1], in [3], in experiment [4] and in [5] was “inactive” each time. For the same molecule, the result (in experiment [6]; in the experiment with Aromatase (Homo sapiens)) was inactive.

Consider `C[N+](C)(C)CCCCCCCCCC[N+](C)(C)C`, for which the Potency entry in experiment [1], in experiment [2], in [3], in experiment [4] and in [5] was “inactive” in each case. For the same molecule, in experiment [6], the result was inactive.

As to `Nc1c2c(nc3c1CCC3)CCCC2`, the call (in experiment [8]; in experiment [6]; in the experiment with Aromatase (Homo sapiens)) was inactive. For the same molecule, the Potency entry in experiment [1], in [2], in [3], in experiment [4] and in [5] was “inactive” each time.

Regarding `O=C(O)CCSCCC(=O)O`, the outcome (in experiment [8]; in experiment [6]; in the experiment with Aromatase (Homo sapiens)) was inactive. Besides, the Potency result in [2], in [3], in experiment [4] and in experiment [5] was “inactive” in each case.

On to `COC(=O)Nc1ccc(Cl)c(Cl)c1`, for which the Potency in experiment [7] is 60.8 µM (active). The molecule was called inactive (in [8]; in experiment [6]; with Aromatase (Homo sapiens)). Further, the Potency entry in [2] was “inactive”.

In the case of `C[C@H]1[C@H](NC(=O)/C(=N/OC(C)(C)C(=O)O)c2csc(N)n2)C(=O)N1S(=O)(=O)O` (stereo in doubt), in experiment [2], the Potency result is “inactive”. Moreover, the molecule was classed as inactive (in [6]; with Aromatase (Homo sapiens)).

Turning to `CNC(=O)Nc1ccc(Cl)c(Cl)c1`, the call (in experiment [8]; in [6]; in the experiment with Aromatase (Homo sapiens)) was inactive. Besides, the Potency result in [2] and in [4] was “inactive” each time.

Turning to `C1CCC2=NCCCN2CC1`, the Potency entry in [7] and in [2] was “inactive” in each case. Moreover, the molecule was classed as inactive (in experiment [8]; in experiment [6]; in the experiment with Aromatase (Homo sapiens)).

As for `Cc1cccc(C)c1NC(=O)CC12CCCN1CCC2`, the molecule was called inactive (in experiment [8]; in experiment [6]; with Aromatase (Homo sapiens)). Also, the Potency result in [1], in experiment [2], in experiment [3], in experiment [4] and in experiment [5] was “inactive” in each case.

For `NS(=O)(=O)Cc1noc2ccccc12`, the Potency result in experiment [7] and in experiment [2] was “inactive” in each case. Moreover, the result (in experiment [8]; in experiment [6]; with Aromatase (Homo sapiens)) was inactive.

Take `CC(C)COC(=O)c1ccc(N)cc1`: the Potency result in [1] and in experiment [2] was “inactive” each time. Further, the figures for the Potency in experiment [3] and in experiment [4] were 26.8 µM [activator] (active) and 26.6 µM (active), respectively. For the same molecule, the outcome (in experiment [6]; with Aromatase (Homo sapiens)) was inactive.

Turning to `CN(C)C(=O)Oc1ccc[n+](C)c1`, the Potency result in experiment [2], in experiment [3] and in [5] was “inactive” each time. For the same molecule, the Potency in experiment [4] is 26.6 µM (active). For the same molecule, the outcome (in experiment [6]; in the experiment with Aromatase (Homo sapiens)) was inactive.

Regarding `c1ccc2sc(SN3CCOCC3)nc2c1`, the Potency entry in experiment [7] and in experiment [2] was “inactive” throughout. Besides, the outcome (in [8]; in experiment [6]; with Aromatase (Homo sapiens)) was inactive.

`CCN(Cc1ccccc1)c1ccccc1`: the Potency result in experiment [1], in experiment [2], in experiment [3], in [4] and in experiment [5] was “inactive” in each case. For the same molecule, the result (in experiment [6]; with Aromatase (Homo sapiens)) was inactive.

`COc1c(N2CCNC(C)C2)c(F)cc2c(=O)c(C(=O)O)cn(C3CC3)c12` (configuration not stated): the Potency entry in experiment [7] and in [2] was “inactive” throughout. In addition, the molecule was called inactive (in [8]; in experiment [6]; in the experiment with Aromatase (Homo sapiens)).

In the case of `CC[N+](CC)(CC)CCOc1cccc(OCC[N+](CC)(CC)CC)c1OCC[N+](CC)(CC)CC`, the Potency result in [7] and in experiment [2] was “inactive” throughout. For the same molecule, the outcome (in experiment [8]; in experiment [6]; in the experiment with Aromatase (Homo sapiens)) was inactive.

In the case of `CC[N+](C)(CC)CCOC(=O)C1c2ccccc2Oc2ccccc21`, the outcome (in experiment [8]; in [6]; in the experiment with Aromatase (Homo sapiens)) was inactive. For the same molecule, the Potency entry in experiment [2] is “inactive”.

`Cc1c(N)c(=O)n(-c2ccccc2)n1C`: the molecule was called inactive (in experiment [8]; with Aromatase (Homo sapiens)). Besides, the Potency result in [2] was “inactive”.

`CN1CCN(c2cc3c(nn2)Oc2ccccc2N3C)CC1`: the Potency entry in experiment [7] and in experiment [2] was “inactive” each time. In addition, the call (in experiment [8]; in [6]; with Aromatase (Homo sapiens)) was inactive.

For `C[C@@H]1CCC[C@H](C)N1`, the molecule was classed as inactive (in experiment [8]; in experiment [6]; with Aromatase (Homo sapiens)).

For the molecule `O=C(CO)[C@@H](O)[C@H](O)[C@@H](O)CO`, the result (in experiment [8]; in experiment [6]; with Aromatase (Homo sapiens)) was inactive. In addition, the Potency entry in experiment [1], in experiment [2], in [3], in experiment [4] and in experiment [5] was “inactive” each time.

In the case of `Clc1cc(Cl)cc(Cl)c1`, the Potency result in experiment [2], in experiment [3], in [4] and in experiment [5] was “inactive” each time. The call (in [6]; in the experiment with Aromatase (Homo sapiens)) was inactive.
